Reference: PubChem BioAssay (Tox21)
Inconclusive results are not listed. A call without a number means that no potency is given here. Unmarked numbers belong to inactive results. Activity calls are given as the source filed them. Unless noted, the call rests on the fitted dose curve; in most records, active means well fitted curve in the direction sought with a large enough effect in the repeat runs; inconclusive means weak or mixed curves; inactive means no such curve, though single readings can be large; an effect the other way counts as inactive or inconclusive.

Assays:
[1] = target: Aryl hydrocarbon receptor (Homo sapiens) (UniProt P35869); assay: qHTS assay to identify small molecule that activate the aryl hydrocarbon receptor (AhR) signaling pathway (AID 743085); further: nearly all actives have a fitted effect of over 15% in size; further: potency means the concentration at half of the fitted maximal effect;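 on activation: HG2L7.5c1 human HepG2 liver cells with stably integrated DRE-driven firefly reporter; series mostly up to about 70 µM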
Aryl hydrocarbon receptor (Homo sapiens), sequence (P35869 whole entry, looked up): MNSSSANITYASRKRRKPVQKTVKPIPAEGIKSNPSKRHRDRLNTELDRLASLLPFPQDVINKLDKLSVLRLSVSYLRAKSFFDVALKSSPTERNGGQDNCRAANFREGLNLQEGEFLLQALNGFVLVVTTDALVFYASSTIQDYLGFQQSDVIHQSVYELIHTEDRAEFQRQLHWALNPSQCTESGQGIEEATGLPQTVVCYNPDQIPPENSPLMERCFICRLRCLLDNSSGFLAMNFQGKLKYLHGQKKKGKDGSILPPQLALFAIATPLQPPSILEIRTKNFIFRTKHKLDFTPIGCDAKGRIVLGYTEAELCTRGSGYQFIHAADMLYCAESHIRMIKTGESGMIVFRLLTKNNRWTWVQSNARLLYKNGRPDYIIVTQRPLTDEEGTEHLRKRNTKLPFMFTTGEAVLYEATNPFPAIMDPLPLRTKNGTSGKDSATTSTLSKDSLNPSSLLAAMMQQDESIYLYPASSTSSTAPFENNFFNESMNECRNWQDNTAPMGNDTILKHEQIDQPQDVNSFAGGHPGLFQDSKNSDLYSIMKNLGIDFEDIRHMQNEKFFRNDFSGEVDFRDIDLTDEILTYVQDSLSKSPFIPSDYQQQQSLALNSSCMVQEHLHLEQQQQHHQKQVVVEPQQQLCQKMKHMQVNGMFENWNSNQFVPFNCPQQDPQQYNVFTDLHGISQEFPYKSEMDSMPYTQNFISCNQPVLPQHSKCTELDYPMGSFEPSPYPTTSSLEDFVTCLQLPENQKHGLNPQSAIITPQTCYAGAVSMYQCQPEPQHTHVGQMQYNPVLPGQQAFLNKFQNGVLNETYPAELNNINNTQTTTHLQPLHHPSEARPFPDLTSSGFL
In short: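 Steps: seed HepG2-AhR-luc cells; allow 5 h at 37C; pin-transfer test compound or vehicle; incubate 24 h at 37C; add viability dye (30 min, 37C) and read fluorescence; add luciferase substrate (30 min, RT) and read luminescence.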

[2] = qHTS assay to identify small molecule that activate the aryl hydrocarbon receptor (AhR) signaling pathway - cell viability counter screen (AID 743086);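 further: HepG2 liver cells carrying the AhR DRE luciferase reporter; series mostly up to about 70 µM; nearly all actives have a fitted effect of over 45% in size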
In short: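 Cytotoxicity counter screen: CellTiter-Fluor signal (30 min, 37 C) in 4000 HepG2 cells/well carrying the DRE-luciferase reporter, following 24 h compound exposure at 37 C.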

[3] = target: Peroxisome proliferator-activated receptor gamma (Homo sapiens) (UniProt P37231); assay: qHTS assay to identify small molecule agonists of the peroxisome proliferator-activated receptor gamma (PPARg) signaling pathway (AID 743094; active means well fitted activation curve with a large enough effect in the signal ratio in the repeat runs, not every such curve was filed as active; the % refers to the signal ratio)
Peroxisome proliferator-activated receptor gamma (Homo sapiens), sequence (P37231 whole entry, looked up): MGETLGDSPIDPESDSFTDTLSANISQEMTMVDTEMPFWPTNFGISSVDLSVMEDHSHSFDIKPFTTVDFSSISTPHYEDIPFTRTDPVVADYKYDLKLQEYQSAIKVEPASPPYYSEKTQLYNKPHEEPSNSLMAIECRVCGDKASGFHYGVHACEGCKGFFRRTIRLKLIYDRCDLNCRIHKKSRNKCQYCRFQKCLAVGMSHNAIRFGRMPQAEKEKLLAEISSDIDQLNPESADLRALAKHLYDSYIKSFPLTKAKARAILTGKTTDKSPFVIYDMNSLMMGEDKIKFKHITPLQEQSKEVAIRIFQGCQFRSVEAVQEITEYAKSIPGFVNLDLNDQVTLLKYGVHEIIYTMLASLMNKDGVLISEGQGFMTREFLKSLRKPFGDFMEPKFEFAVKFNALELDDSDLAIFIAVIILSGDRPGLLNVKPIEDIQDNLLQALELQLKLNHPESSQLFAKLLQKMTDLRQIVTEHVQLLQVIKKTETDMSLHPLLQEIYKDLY
In short: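 Cell-based bla reporter, HEK293H background, PPARg-driven UAS. Pre-incubation 5 h, 37C, 5% CO2. Compound 17 h, 37C. Substrate 1 h RT; fluorescence.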

[4] = target: Peroxisome proliferator-activated receptor gamma (Homo sapiens) (UniProt P37231); assay: qHTS assay to identify small molecule antagonists of the peroxisome proliferator-activated receptor gamma (PPARg) signaling pathway (AID 743191; calls by dose curve; further: series mostly up to about 63 µM; nearly all actives have a fitted effect of over 30% in size)
In short: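 Beta-lactamase reporter under UAS control in HEK293H PPARg-bla cells; compound treatment 17 h at 37C. Read-out: fluorescence intensity after 1 h room-temperature incubation with LiveBLAzer B/G FRET substrate.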

[5] = qHTS assay to identify small molecule antagonists of the peroxisome proliferator-activated receptor gamma (PPARg) signaling pathway - cell viability counter screen (AID 743194); further: nearly all actives have a fitted effect of over 55% in size
In short: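 Viability was measured as CellTiter-Glo luminescence in GeneBLAzer PPARg UAS-bla HEK293H cells. These cells had been exposed 17 h at 37 C to compounds together with rosiglitazone at 50 nM final, with the beta-lactamase readout taken in the same wells.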

[6] = qHTS assay for small molecule agonists of the antioxidant response element (ARE) signaling pathway (AID 743202; active means well fitted activation curve with a large enough effect in the signal ratio in the repeat runs, not every such curve was filed as active; the % refers to the signal ratio)
In short: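 Beta-lactamase reporter activity, read as fluorescence intensity, reflects ARE/Nrf2 pathway induction in HepG2 cells after 16 h compound exposure at 37 C; substrate loading was 2 h at room temperature.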

[7] = qHTS assay for small molecule agonists of the antioxidant response element (ARE) signaling pathway - cell viability counter screen (AID 743203; calls by dose curve; further: nearly all actives have a fitted effect of over 55% in size)
In short: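 Measured in the same wells as the beta-lactamase ARE reporter, this read-out is CellTiter-Glo luminescence from HepG2 ARE-bla cells given compounds for 16 hrs.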

[8] = qHTS assay for small molecule activators of the heat shock response signaling pathway - cell viability counter screen (AID 743209); further: nearly all actives have a fitted effect of over 50% in size
In short: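 Same-well multiplex: after 2.5 h room-temperature incubation with LiveBLAzer B/G substrate and fluorescence reading, CellTiter-Glo reagent was added to HSE-bla HeLa cells that had received compound for 5 h at 37 C; luminescence read after 30 min.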

[9] = qHTS assay to identify small molecule agonists of the peroxisome proliferator-activated receptor delta (PPARd) signaling pathway - cell viability counter screen (AID 743211); further: nearly all actives have a fitted effect of over 55% in size
In short: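 Viability of GeneBLAzer PPARd UAS-bla HEK293H cells was assessed after 17 h compound incubation at 37C, using CellTiter-Glo reagent added after the reporter read and luminescence recorded 30 min later.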

[10] = target: Peroxisome proliferator-activated receptor delta (Homo sapiens) (UniProt Q03181); assay: qHTS assay to identify small molecule agonists of the peroxisome proliferator-activated receptor delta (PPARd) signaling pathway (AID 743212; calls by dose curve;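 further: HEK293H cells with PPARd UAS beta-lactamase reporter GeneBLAzer system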)
Peroxisome proliferator-activated receptor delta (Homo sapiens), sequence (Q03181 whole entry, looked up): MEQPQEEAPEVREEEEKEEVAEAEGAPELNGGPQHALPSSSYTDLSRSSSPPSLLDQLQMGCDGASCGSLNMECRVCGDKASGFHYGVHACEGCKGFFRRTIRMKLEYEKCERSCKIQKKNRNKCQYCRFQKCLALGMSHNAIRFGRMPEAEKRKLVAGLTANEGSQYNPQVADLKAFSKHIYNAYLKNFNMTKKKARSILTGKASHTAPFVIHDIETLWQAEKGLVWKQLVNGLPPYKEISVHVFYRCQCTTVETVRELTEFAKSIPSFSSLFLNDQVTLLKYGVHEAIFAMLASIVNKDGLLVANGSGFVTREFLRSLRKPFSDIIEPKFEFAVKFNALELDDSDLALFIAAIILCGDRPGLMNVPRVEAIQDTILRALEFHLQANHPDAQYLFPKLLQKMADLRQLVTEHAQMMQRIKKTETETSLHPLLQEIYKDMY
In short: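 Steps: seed PPARd-bla HEK293H cells; incubate 5 h, 37 C, 5% CO2; add compounds in DMSO; incubate, 37 C; add LiveBLAzer B/G FRET substrate; hold 2 h at room temperature; measure fluorescence.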

[11] = qHTS assay to identify small molecule antagonists of the peroxisome proliferator-activated receptor delta (PPARd) signaling pathway - cell viability counter screen (AID 743213); further: nearly all actives have a fitted effect of over 50% in size
In short: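 In this counter screen, HEK293H cells carrying a UAS-beta-lactamase reporter are co-treated with test compounds and 300 nM L165041 (final) for 17 h at 37 C; cell viability is quantified by CellTiter-Glo luminescence.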

[12] = target: Peroxisome proliferator-activated receptor delta (Homo sapiens) (UniProt Q03181); assay: qHTS assay to identify small molecule antagonists of the peroxisome proliferator-activated receptor delta (PPARd) signaling pathway (AID 743215; active means well fitted inhibition curve with a large enough effect in the signal ratio in the repeat runs, not every such curve was filed as active; the % refers to the signal ratio;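 further: cells stimulated with agonist L165041 at 300 nM final during compound exposure; series mostly up to about 62 µM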)
In short: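 Fluorescence from cleaved LiveBLAzer B/G FRET substrate (2 h, room temperature) reports PPARd-driven beta-lactamase in HEK293H UAS-bla cells. Cells had been treated 17 h at 37 C with compound plus 300 nM final L165041.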

[13] = qHTS assay to identify small molecule agonists of the farnesoid-X-receptor (FXR) signaling pathway - cell viability counter screen (AID 743218); further: nearly all actives have a fitted effect of over 45% in size
In short: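 Readout: CellTiter-Glo luminescence, 30 min RT, multiplexed after the FXR-bla FRET reading. HEK 293T FXR-UAS-bla cells received compound 5 h post-plating and were incubated 16 h at 37 C.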

[14] = qHTS assay to identify small molecule antagonists of the farnesoid-X-receptor (FXR) signaling pathway - cell viability counter screen (AID 743221; active means well fitted cell-killing curve with a large enough effect in the repeat runs, not every such curve was filed as active; further: nearly all actives have a fitted effect of over 50% in size)
In short: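 Quantitative HTS of the Tox21 10K library run in parallel with the beta-lactamase reporter read. HEK 293T cells carrying a UAS-driven bla reporter got compound and 50 uM CDCA (final) for 16 h; ATP-based luminescence followed.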

[15] = target: Vitamin D3 receptor (Homo sapiens) (UniProt P11473); assay: qHTS assay to identify small molecule agonists of the vitamin D receptor (VDR) signaling pathway (AID 743222; calls by dose curve)
Vitamin D3 receptor (Homo sapiens), sequence (P11473 whole entry, looked up): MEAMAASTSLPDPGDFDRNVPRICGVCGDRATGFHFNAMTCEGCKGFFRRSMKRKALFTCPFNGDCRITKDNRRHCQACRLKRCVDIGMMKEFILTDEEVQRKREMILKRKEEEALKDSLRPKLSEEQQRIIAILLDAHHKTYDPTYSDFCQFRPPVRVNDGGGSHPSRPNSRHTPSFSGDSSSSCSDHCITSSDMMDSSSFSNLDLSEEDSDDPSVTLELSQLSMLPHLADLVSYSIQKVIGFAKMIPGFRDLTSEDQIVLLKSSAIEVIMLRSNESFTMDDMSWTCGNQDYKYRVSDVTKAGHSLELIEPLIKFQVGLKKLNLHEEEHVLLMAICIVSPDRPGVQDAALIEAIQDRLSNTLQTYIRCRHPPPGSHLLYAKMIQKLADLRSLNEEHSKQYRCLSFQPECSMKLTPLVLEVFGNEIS
In short: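 Following 4 h attachment at 37C, VDR-bla cells (2,000 per well) received DMSO-dissolved compounds or controls. After 16 h incubation, LiveBLAzer B/G FRET substrate was added and fluorescence read 2 h later at room temperature.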

[16] = target: Vitamin D3 receptor (Homo sapiens) (UniProt P11473); assay: qHTS assay to identify small molecule antagonists of the vitamin D receptor (VDR) signaling pathway (AID 743223; active means well fitted inhibition curve with a large enough effect in the signal ratio in the repeat runs, not every such curve was filed as active; the % refers to the signal ratio)
In short: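 Fluorescence from LiveBLAzer B/G FRET substrate, read after 2 h at room temperature, reflects beta-lactamase reporter activity in VDR-bla cells treated 16 h at 37C with compounds and agonist 1alpha,25-dihydroxyvitamin D3 (3 nM final).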

[17] = qHTS assay to identify small molecule agonists of the vitamin D receptor (VDR) signaling pathway - cell viability counter screen (AID 743224); further: series mostly up to about 63 µM; nearly all actives have a fitted effect of over 50% in size
In short: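 In parallel with the bla FRET readout, cytotoxicity toward VDR-bla cells after 16 h compound exposure was assessed by CellTiter-Glo, with luminescence recorded after a 30 min room-temperature incubation.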

[18] = qHTS assay for small molecule activators of the heat shock response signaling pathway (AID 743210; active means well fitted activation curve with a large enough effect in the signal ratio in the repeat runs, with a control signal flat, not every such curve was filed as active; the % refers to the signal ratio;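 further: HeLa cells with beta-lactamase reporter driven by heat shock elements; series mostly up to about 63 µM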)
In short: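 Fluorescence from a cleaved B/G FRET substrate (2.5 h, room temp) reports HSE-driven beta-lactamase in HeLa cells treated 5 h at 37 C with DMSO-dissolved compounds.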

[19] = target: Bile acid receptor (Homo sapiens) (UniProt Q96RI1); assay: qHTS assay to identify small molecule antagonists of the farnesoid-X-receptor (FXR) signaling pathway (AID 743217; active means well fitted inhibition curve with a large enough effect in the signal ratio in the repeat runs, not every such curve was filed as active; the % refers to the signal ratio)
Bile acid receptor (Homo sapiens), sequence (Q96RI1 whole entry, looked up): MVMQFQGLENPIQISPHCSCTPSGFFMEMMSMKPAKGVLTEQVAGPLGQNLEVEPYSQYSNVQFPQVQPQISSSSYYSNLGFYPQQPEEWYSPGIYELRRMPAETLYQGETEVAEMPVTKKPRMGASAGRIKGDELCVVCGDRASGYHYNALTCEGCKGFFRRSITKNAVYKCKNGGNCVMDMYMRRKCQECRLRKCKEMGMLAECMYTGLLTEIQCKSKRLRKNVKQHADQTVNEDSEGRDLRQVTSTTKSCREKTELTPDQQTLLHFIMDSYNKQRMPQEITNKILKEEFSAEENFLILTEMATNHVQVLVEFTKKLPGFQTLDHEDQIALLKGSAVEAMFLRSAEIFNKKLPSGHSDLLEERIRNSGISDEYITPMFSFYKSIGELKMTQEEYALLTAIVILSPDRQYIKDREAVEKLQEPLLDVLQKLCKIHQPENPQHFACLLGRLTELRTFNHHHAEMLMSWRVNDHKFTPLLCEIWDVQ
In short: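 FRET fluorescence after 2 h room-temperature LiveBLAzer loading gives the readout. Prior step: FXR-bla HEK 293T cells, seeded and incubated 5 h, received test compounds plus 50 uM final CDCA for 16 h at 37 °C.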

[20] = target: Bile acid receptor (Homo sapiens) (UniProt Q96RI1); assay: qHTS assay to identify small molecule agonists of the farnesoid-X-receptor (FXR) signaling pathway (AID 743220; active means well fitted activation curve with a large enough effect in the signal ratio in the repeat runs, not every such curve was filed as active; the % refers to the signal ratio)
In short: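 FXR-UAS-bla HEK 293T cells carrying a UAS-driven beta-lactamase reporter were plated for 5 h at 37C/5% CO2, then exposed to DMSO-dissolved Tox21 10K compounds for 16 h at 37C. A LiveBLAzer B/G FRET substrate was loaded for 2 h at room temperature before fluorescence reading.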

Structure (SMILES) | Potency [1] | Potency [2] | Potency [3] | outcome [4] | outcome [5] | Potency [6] | outcome [7] | Potency [8] | outcome [9] | outcome [10] | outcome [11] | outcome [12] | outcome [13] | outcome [14] | outcome [15] | outcome [16] | outcome [17] | outcome [18] | outcome [19] | outcome [20]
O/N=C/C=N/O | inactive | inactive | inactive | inactive | inactive | inactive | inactive | inactive | inactive | inactive | inactive | inactive | inactive | inactive | inactive | inactive | inactive | – | – | –
CC(C)=CCC[C@@](C)(O)[C@H]1CC=C(C)CC1 | inactive | inactive | inactive | inactive | inactive | inactive | inactive | inactive | inactive | inactive | inactive | inactive | inactive | inactive | – | inactive | inactive | – | – | –
CC(S)C(C)S (stereo not drawn) | inactive | inactive | inactive | inactive | inactive | inactive | inactive | inactive | inactive | inactive | inactive | – | inactive | inactive | inactive | – | inactive | inactive | inactive | inactive
CC(=O)C(C)O (stereo not drawn) | inactive | inactive | inactive | inactive | inactive | inactive | inactive | inactive | inactive | inactive | inactive | inactive | inactive | inactive | inactive | – | – | inactive | – | inactive
CCCCCCCCCCCCCBr | inactive | inactive | inactive | inactive | inactive | inactive | inactive | inactive | inactive | inactive | inactive | inactive | inactive | inactive | – | – | inactive | inactive | inactive | inactive
COC(C)(OC)OC | inactive | inactive | inactive | inactive | inactive | inactive | inactive | inactive | inactive | inactive | inactive | inactive | inactive | inactive | inactive | – | – | inactive | – | –
C=CCCCCCCCC | inactive | inactive | inactive | inactive | inactive | inactive | inactive | inactive | inactive | inactive | inactive | inactive | inactive | inactive | – | – | inactive | inactive | – | –
OCCN1CCOCC1 | inactive | inactive | inactive | inactive | inactive | inactive | inactive | inactive | inactive | inactive | inactive | inactive | – | inactive | – | – | inactive | inactive | – | –
C/C=C(\C)C(C)=O | inactive | inactive | inactive | inactive | inactive | inactive | inactive | inactive | inactive | inactive | inactive | inactive | inactive | inactive | – | – | inactive | – | – | –
O=C(O)CNC(=O)CNC(=O)CNC(=O)CSC(=O)c1ccccc1 | inactive | inactive | inactive | inactive | inactive | inactive | inactive | inactive | inactive | – | inactive | – | – | inactive | inactive | – | inactive | inactive | – | –
CO/N=C(/C(=O)N[C@@H]1C(=O)N2C(C(=O)[O-])=C(C[n+]3ccn4ncccc43)CS[C@H]12)c1nsc(N)n1 | inactive | inactive | inactive | inactive | inactive | inactive | inactive | inactive | inactive | inactive | inactive | inactive | inactive | inactive | – | – | – | inactive | – | –
CO[C@@]1(NC(=O)Cc2cccs2)C(=O)N2C(C(=O)O)=C(COC(N)=O)CS[C@@H]21 | inactive | inactive | inactive | inactive | inactive | inactive | inactive | inactive | inactive | – | inactive | – | inactive | inactive | – | – | inactive | inactive | – | –
COc1c2occc2c(OC)c2c(=O)cc(C)oc12 | 114 nM (active) | inactive | inactive | inactive | inactive | inactive | inactive | inactive | inactive | – | – | – | – | inactive | – | inactive | inactive | inactive | – | inactive
O=C(O)c1cc2ccccc2nc1C(=O)O | inactive | inactive | inactive | inactive | inactive | inactive | inactive | inactive | inactive | inactive | inactive | inactive | inactive | inactive | inactive | inactive | – | inactive | inactive | inactive
CN1C[C@@H]2C[C@H]1CN2c1cc2c(cc1F)c(=O)c(C(=O)O)cn2C1CC1 | inactive | inactive | inactive | inactive | inactive | inactive | inactive | inactive | inactive | inactive | inactive | inactive | inactive | inactive | inactive | inactive | inactive | inactive | – | inactive
